Article PMC4336329 (PLoS ONE, 2015)
Out of some 310,000 compounds screened, about 14,000 (4.5%) showed an effect of 50% or more. The effect is printed as a negative number. The sample as a whole holds a higher share of strong results than the screen did.

Target: human ether-à-go-go-related gene (hERG) potassium channel (human, UniProt Q12809)
Test: primary screen, population patch clamp on CHO cells stably expressing hERG; higher = less effect of the substance
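Further: peak tail current of the secondary pulse compared with the same well before compound.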

human ether-à-go-go-related gene (hERG) potassium channel, sequence (Q12809 whole entry, looked up): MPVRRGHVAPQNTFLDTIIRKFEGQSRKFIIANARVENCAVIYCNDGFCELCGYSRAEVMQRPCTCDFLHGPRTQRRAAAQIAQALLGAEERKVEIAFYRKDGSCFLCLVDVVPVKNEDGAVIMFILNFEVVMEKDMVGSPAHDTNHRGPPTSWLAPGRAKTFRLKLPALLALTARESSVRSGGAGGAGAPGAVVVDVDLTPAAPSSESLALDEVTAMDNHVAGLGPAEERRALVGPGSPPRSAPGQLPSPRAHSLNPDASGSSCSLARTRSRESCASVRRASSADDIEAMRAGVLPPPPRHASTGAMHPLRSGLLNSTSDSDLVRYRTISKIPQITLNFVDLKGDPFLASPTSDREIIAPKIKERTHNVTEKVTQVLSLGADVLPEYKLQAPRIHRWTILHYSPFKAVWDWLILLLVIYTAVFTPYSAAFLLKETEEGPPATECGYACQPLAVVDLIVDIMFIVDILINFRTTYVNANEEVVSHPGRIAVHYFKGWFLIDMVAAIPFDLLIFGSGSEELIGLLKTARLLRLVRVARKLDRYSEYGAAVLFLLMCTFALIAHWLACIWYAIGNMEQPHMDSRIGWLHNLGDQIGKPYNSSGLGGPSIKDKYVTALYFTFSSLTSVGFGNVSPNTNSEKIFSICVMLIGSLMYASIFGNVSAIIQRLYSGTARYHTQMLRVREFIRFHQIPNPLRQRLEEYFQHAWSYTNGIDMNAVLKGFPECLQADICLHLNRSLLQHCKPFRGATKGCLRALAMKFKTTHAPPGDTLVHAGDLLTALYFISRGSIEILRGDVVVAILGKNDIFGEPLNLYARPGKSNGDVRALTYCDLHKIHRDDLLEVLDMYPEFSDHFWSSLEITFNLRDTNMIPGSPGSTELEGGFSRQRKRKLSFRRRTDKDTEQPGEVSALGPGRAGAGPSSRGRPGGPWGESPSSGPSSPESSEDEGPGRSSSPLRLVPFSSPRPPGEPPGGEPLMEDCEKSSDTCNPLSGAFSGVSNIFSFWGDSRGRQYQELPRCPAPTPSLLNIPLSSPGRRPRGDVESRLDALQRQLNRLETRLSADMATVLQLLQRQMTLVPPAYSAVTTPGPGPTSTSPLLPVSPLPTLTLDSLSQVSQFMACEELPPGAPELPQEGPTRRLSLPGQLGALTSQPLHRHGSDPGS

Row | SMILES | hERG current change (%, negative = inhibition) at 10uM [%]
1 | COc1ccc(C(=O)Cn2nc(CNc3ccc(Br)cc3)[n+]3c2CCCCC3)cc1.[Br-] | 15.4
2 | Br.CC1(C(=O)CSc2ncn[nH]2)CCC(=O)O1 (stereo not drawn) | 2.21
3 | CC[n+]1c(/C=C/Nc2ccccc2)oc2ccccc21.[I-] | -70.4
4 | Cc1ccc(C)c(/C=C/C(=O)c2ccccc(=O)c2O)c1 | -50.7
5 | COc1cccc(/C=C(/C#N)c2ccc(F)cc2)c1OCc1cccc(C(=O)O)c1 | 11.4
6 | CCCOc1ccccc1-c1nc2n[nH]nc2c(=O)[nH]1 | -56.3
7 | O=C(Cn1nc(-c2ccccc2)nc1-c1ccccc1)OC1CCCCC1 | 7.88
8 | CCn1c(N)[n+](CC(=O)Nc2ccc(SC(F)F)cc2)c2ccccc21.[Cl-] | -78.4
9 | CN(C)CCCn1c(SCc2c(Cl)cccc2Cl)nnc1-c1ccncc1.O=C(O)C(=O)O | -0.471
10 | CN1CCc2c(sc(NC(=O)c3ccco3)c2C(N)=O)C1.Cl | -17
11 | CN(C)C(=O)CSc1nnc([C@H](Cc2ccccc2)NC(=O)OC(C)(C)C)o1 | 5.98
12 | COc1cccc(N2CCN(Cc3nc(N)nc(N4CCCc5ccccc54)n3)CC2)c1 | -45
13 | COc1ccc2cc(C(=O)C3CCCN(Cc4cnc(N5CCOCC5)s4)C3)ccc2c1 (stereo not drawn) | 14.6
14 | Cc1cc(C)nc(N/C(=N\S(=O)(=O)Cc2ccccc2)Nc2cccc(Cl)c2C)n1 | -3.72
15 | CN(C)c1nc(NCc2ccccc2)nc(N/N=C/c2cccc(Br)c2)n1 | 29.7
16 | COc1cc2[nH]c(=O)n(CCC(=O)NCCCN3CCN(c4ccccc4F)CC3)c(=O)c2cc1OC | -35.4
17 | COc1ccc(OC)c(CNC(=O)C2CCCN(c3ncnc4c3nc3n4CCCCC3)C2)c1 (stereo not drawn) | -59
18 | O=C1c2ccccc2C(=O)c2c1cccc2N1CCCC1 | -14.3
19 | Cn1c(SCC(=O)c2ccccc2)nnc1-c1cnccn1 | 6.47

Row | SMILES | hERG current change (%, negative = inhibition) at 10uM [%]
20 | CCCN(CC1CC1)C(=O)COC(=O)c1[nH]c(C)c(C(=O)OCC)c1C | -5.5
21 | CCOc1nc(NCCc2ccc(OC)c(OC)c2)nc(N2CCN(c3ccc(OC)cc3)CC2)n1 | -3.79
22 | COc1ccc(-n2ccnc2CN2CCN(C3CCCC3)C(CCO)C2)cc1 (stereo not drawn) | -29.1
23 | CCS(=O)(=O)N1CCC(C(=O)N2CCOCC2)CC1 | 12
24 | CCCCc1cc(=O)oc2cc(OCC(=O)NCC3CCC(C(=O)O)CC3)ccc12 (stereo not drawn) | 18
25 | COc1ccc(S(=O)(=O)Cc2ccc(C(=O)N3CCN(c4ccccc4F)CC3)o2)cc1 | -52.8
26 | Cc1cc(NC(=O)CSc2nc(-c3ccccc3)c(C#N)c(=O)[nH]2)no1 | -0.629
27 | Cc1cc(C)n(C(=O)c2cc(F)c(F)cc2C)n1 | 4.1
28 | Cc1oc(-c2cccc(Cl)c2)nc1CS(=O)(=O)CC(=O)NCCN1CCCC1 | -0.675
29 | COc1cc(/C=N/NC(=O)CCc2ccccc2)ccc1O | -1.02
30 | CC1(C)CC(=O)C=C(NCCO)C1 | -0.4
31 | CC(C)c1ccc(S(=O)(=O)N2CCN(C(=O)C3CCN(C(=O)c4ccc(F)cc4)CC3)CC2)cc1 | -53.7
32 | COc1cc(C(=O)Nc2ccc3nc4n(c(=O)c3c2)CCCCC4)cc(OC)c1OC | -67.7
33 | O=C(Nc1ccnn1C1CCN(Cc2ccc(Cl)cc2)CC1)C1CCCC1 | -63.6
34 | O=C(CN1CCCCCC1)Nc1ccc(Cl)cc1F | -2.05
35 | CC1(OC(=O)C2CCCC2)C(=O)C=C2C=C(c3ccsc3)N(C3CCCC3)C=C2C1=O (stereo not drawn) | -64.7
36 | Cc1ccc(C(C)C)c(OCCCCN2CCNCC2)c1.O=C(O)C(=O)O | -6.77
37 | O=c1oc2cc(Br)ccc2n1Cc1ccccc1 | 18.6
38 | CCN(CC)C(=O)CSc1nc2cc3c(cc2c(=O)n1Cc1ccc(OC)cc1)OCO3 | 12.1

Row | SMILES | hERG current change (%, negative = inhibition) at 10uM [%]
39 | Cc1cc(-c2cc(-c3ccccc3)on2)nc(NC2CCCC2)n1 | 15.7
40 | Cc1ccn2c(NC(=O)c3ccco3)c(-c3ccccc3)nc2c1 | -23.7
41 | CN(C)CCCNc1nc(-c2ccccc2)c2c(c1C#N)CC(C)(C)OC2 | -57.4
42 | CC(/C=C1\SC(=Nc2cccnc2)NC1=O)=C\c1ccccc1 | 8.95
43 | Cc1ccc2c(c1)N(CCC(=O)N1CCC3(CC1)OCCO3)C(=O)CO2 | -16.8
44 | O=C(C1CCC1)N1CCN(S(=O)(=O)c2ccc(Br)cc2Cl)CC1 | -21.8
45 | CCOC(=O)N1CCN(C(=O)CN(Cc2ccc(Cl)cc2)S(=O)(=O)c2ccccc2)CC1 | -70.1
46 | COc1ccccc1/C=C/CN1CCC(CO)(Cc2ccccc2)CC1 | -37.9
47 | O=[N+]([O-])c1ccc(N(CC2CO2)S(=O)(=O)c2ccccc2)cc1 (stereo not drawn) | -43.9
48 | Cc1ccc(NC(=S)NNC(=O)c2ccc(N3CCOCC3)c([N+](=O)[O-])c2)cc1Cl | 6.24
49 | COCCNCCCCOc1ccccc1-c1ccccc1.O=C(O)C(=O)O | -27.5
50 | CCC(=O)N1CCc2cc(S(=O)(=O)N3CCN(C(=O)c4ccco4)CC3)ccc21 | -21.8
51 | COC(=O)CN(c1nc(C)cc(OC)n1)S(=O)(=O)c1ccc(C)cc1 | -8.25
52 | O=C(c1ccc(C(F)(F)F)cc1)C1CCCN(Cc2ccncc2)C1 (stereo not drawn) | -23.7
53 | CCn1cc(CN2CCCC(C(=O)c3ccc(-c4ccccc4)c(F)c3)C2)cn1 (stereo not drawn) | -57.6
54 | COc1cc(S(=O)(=O)NCc2cccnc2)ccc1F | -5.7
55 | COCCCn1c(SCC(N)=O)nnc1-c1ccccc1 | -0.75
56 | COC(=O)CSc1nnc(CNC(=O)c2ccc(S(=O)(=O)N3CCOCC3)cc2)n1C | 23.7
57 | CCn1c(COc2ccc(=O)n(-c3ccccc3)n2)nnc1SC | 2.39
